Experimental data as given in the supplement of paper PMC13380429.

System: Vero E6 infected with SARS-CoV-2
Assay: inhibition of SARS-CoV-2 cytopathic effect; higher = more antiviral protection, active = above 15
Details: 833.33 nM; 48 h

| SMILES | inhibition of SARS-CoV-2 cytopathic effect |
| --- | --- |
| O=C(O)c1ccc(/C=C2\SC(=S)N(c3cccc(C(F)(F)F)c3)C2=O)cc1 | -1.38% (inactive) |
| Cc1ccccc1/N=N/c1ccc(/N=N/c2c(O)ccc3ccccc23)c(C)c1 [sudan-IV] | -0.99% (inactive) |
| C[C@H]1COc2c(C3(N)CC3)c(F)cc3c(=O)c(C(=O)O)cn1c23 [pazufloxacin] | 0.57% (inactive) |
| O=C(c1cccc(Br)c1)N1CCC(N2CCCC2)CC1 | 2.16% (inactive) |
| CC[C@@H](C)Nc1cc(C(=O)N[C@H]2C[C@H]3CC[C@@H](C2)N3c2ccc(C(=O)C3CC3)cn2)c(C)cc1C(N)=O | 2.73% (inactive) |
| COc1ccc(CCNCc2ccc(OCc3ccc(Cl)nc3)c(OC)c2)cc1OC | -1.6% (inactive) |
| CC(=O)NNC(=O)N1Cc2ccccc2Oc2ccc(Cl)cc21 | -0.99% (inactive) |
| CN1CCC(=C2c3ccccc3C=Cc3ccccc32)CC1 [cyproheptadine] | -0.75% (inactive) |
| CCCn1c(=O)c2[nH]c(-c3cnn(Cc4cccc(C(F)(F)F)c4)c3)nc2n(CC)c1=O | -0.96% (inactive) |
| Cc1nc(Nc2ncc(C(=O)Nc3c(C)cccc3Cl)s2)cc(N2CCN(CCO)CC2)n1 [dasatinib] | -12.6% (inactive) |
| Cc1cc(N2CCOCC2)ccc1Nc1nc(NC2CCCCC2)c2nc[nH]c2n1 | 3.17% (inactive) |
| Clc1ccc(-c2nc3sccn3c2/C=N/OCc2ccc(Cl)c(Cl)c2)cc1 | -0.11% (inactive) |
| CCCn1c(=O)c2nc(-c3ccccc3)[nH]c2n(CCC)c1=O [1,3-dipropyl-8-phenylxanthine] | -3.56% (inactive) |
| CCOc1ccccc1C(=O)O [2-ethoxybenzoic-acid] | 0.66% (inactive) |
| Cc1cc(C)c(S(=O)(=O)n2cc(C)cc2C)c(C)c1 | 0.3% (inactive) |
| CCCCn1c(=O)c2[nH]c(C34CC5CC(CC3C5)C4)nc2n(CCCO)c1=O | -1.18% (inactive) |
| Cc1cccc(NC(=O)c2ccc(C(F)(F)F)cc2C(=O)O)n1 | 0.88% (inactive) |
| COc1ccc(C(=O)N2CCCc3cc(C4=NNC(=O)SC4C)ccc32)cc1OC (stereo unspecified) | 0.74% (inactive) |

| SMILES | inhibition of SARS-CoV-2 cytopathic effect |
| --- | --- |
| O=C(/C=C/c1ccc2ccc(C(F)(F)F)cc2n1)c1ccncc1 | 0.28% (inactive) |
| CC(C)=CCC/C(C)=C/CC/C(C)=C/CSc1ccccc1C(=O)O [salirasib] | 6.06% (inactive) |
| N=C1NC(=O)/C(=C/c2ccc(O)cc2)S1 [mirin] | -3.88% (inactive) |
| Clc1ccc(C(Cn2ccnc2)OCc2ccsc2Cl)c(Cl)c1 (stereo unspecified) [tioconazole] | -4.33% (inactive) |
| Cc1cnc(Nc2ccc(OCCN3CCCC3)cc2)nc1Nc1cccc(S(=O)(=O)NC(C)(C)C)c1 [fedratinib] | -3.59% (inactive) |
| O=C(O)CC/C=C\C[C@@H]1CO[C@H](c2ccccc2Cl)O[C@@H]1c1ccccc1O (racemic) | 0.59% (inactive) |
| COc1cc(OC)c(/C=C2/C(=O)Nc3ccccc32)c(OC)c1 | 1.29% (inactive) |
| Nc1ncnc2c1nc(Br)n2[C@@H]1O[C@@H]2COP(=O)(O)O[C@H]2[C@H]1O [8-bromo-cAMP] | -1.33% (inactive) |
| CN[C@@H](C)CCC=C(C)C [isometheptene-mucate] | -1.17% (inactive) |
| CC1(C)S[C@@H]2[C@H](NC(=O)C(C(=O)O)c3ccccc3)C(=O)N2[C@H]1C(=O)O (stereo partly specified) [carbenicillin] | 2.42% (inactive) |
| NCC1(CC(=O)O)CCCCC1 [gabapentin] | 0.15% (inactive) |
| S=P(N1CC1)(N1CC1)N1CC1 [thiotepa] | -0.47% (inactive) |
| COc1cc([C@@H]2c3cc4c(cc3[C@@H](O[C@@H]3O[C@@H]5CO[C@@H](C)O[C@H]5[C@H](O)[C@H]3O)[C@H]3COC(=O)[C@H]23)OCO4)cc(OC)c1O [etoposide] | -2.82% (inactive) |
| CCN(CC)Cc1nccn1-c1ccc([N+](=O)[O-])cc1C(=O)c1ccccc1Cl [nizofenone] | 0.15% (inactive) |
| O=c1[nH]c(=O)n([C@H]2C[C@H](O)[C@@H](CO)O2)cc1Br [broxuridine] | 3.59% (inactive) |
| NCCc1cc[nH]n1 [betazole] | 0.04% (inactive) |
| COc1ncc2cc(C(=O)Nc3cc(C(=O)NCc4cccc(Cl)c4)ccc3Cl)c(=O)[nH]c2n1 | 0.54% (inactive) |
| c1ccc2c(c1)CN1CCCC1=N2 [desoxypeganine] | -2.32% (inactive) |
